Where “and” joins values, the source holds several entries; their conditions need not be identical. Equal entries are not always repeated. Inconclusive results are not listed. Entries that show only a call come without a potency. Some structures have more than one record in an assay (separate samples or runs), and their calls can disagree. Calls of active or inactive are those of the source. Calls follow the shape of the dose curve; as a rule, active = well fitted curve in the direction sought with a large enough effect in the repeat runs; inconclusive = weak or mixed curves; inactive = no such curve, though single readings can be large; an effect the other way counts as inactive or inconclusive.
Assays:
[1] = Caspase-3/7 induction in HepG2 cells by small molecules, qHTS assay (AID 1346978); also: nearly all actives have a fitted effect of over 15% in size; also: potency is read from the fitted curve at half-maximal effect
In short: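 Wild-type HepG2 cells, 2,000/well, settled 5 hr at 37 C and 5% CO2, then compound-treated for 17 hr; caspase-3/7 activity read by luminescent Caspase-Glo 3/7 after 30 min at room temperature.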

[2] = Caspase-3/7 induction in CHO-K1 cells by small molecules, qHTS cell viability counter screen (AID 1346979); also: nearly all actives have a fitted effect of over 35% in size; also: potency is read from the fitted curve at half-maximal effect
In short: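 CellTiter-Fluor viability check, qHTS format: wild-type CHO-K1, 16hr compound treatment, 1hr reagent incubation, fluorescence read.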

[3] = Caspase-3/7 induction in CHO-K1 cells by small molecules, qHTS assay (AID 1346980); also: nearly all actives have a fitted effect of over 15% in size; also: potency is read from the fitted curve at half-maximal effect
In short: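 Wild-type CHO-K1 cells exposed to compounds for 17hr at 37 C, 5% CO2. Caspase-3/7 activity then measured by Caspase-Glo 3/7 luminescence after 30min at room temperature.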

[4] = Caspase-3/7 induction in HepG2 cells by small molecules, qHTS cell viability counter screen (AID 1346981); also: nearly all actives have a fitted effect of over 30% in size; also: potency is read from the fitted curve at half-maximal effect
In short: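 Steps: seed 2,000 HepG2 cells per well; incubate 5 hr at 37 C; pin-add compounds in DMSO; incubate 16 hr; add CellTiter-Fluor; after 1 hr at 37 C and 5% CO2, read fluorescence.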

[5] = molecular target: Nuclear receptor subfamily 1 group I member 2 (Homo sapiens) (UniProt O75469); test: Human pregnane X receptor (PXR) small molecule agonists, qHTS assay (AID 1346982); also: nearly all actives have a fitted effect of over 35% in size; also: potency is read from the fitted curve at half-maximal effect
Sequence of Nuclear receptor subfamily 1 group I member 2 (Homo sapiens) (O75469 whole entry, looked up): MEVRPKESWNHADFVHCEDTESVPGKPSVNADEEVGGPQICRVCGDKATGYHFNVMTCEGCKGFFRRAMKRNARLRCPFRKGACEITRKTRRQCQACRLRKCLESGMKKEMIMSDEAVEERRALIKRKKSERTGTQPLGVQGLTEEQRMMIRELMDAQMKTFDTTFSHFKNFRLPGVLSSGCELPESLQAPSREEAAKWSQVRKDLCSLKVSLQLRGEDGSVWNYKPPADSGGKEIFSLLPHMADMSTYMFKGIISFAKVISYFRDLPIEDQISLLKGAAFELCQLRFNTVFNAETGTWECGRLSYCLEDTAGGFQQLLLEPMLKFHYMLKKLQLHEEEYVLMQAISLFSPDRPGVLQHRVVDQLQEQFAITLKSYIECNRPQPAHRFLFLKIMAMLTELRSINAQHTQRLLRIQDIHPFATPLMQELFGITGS
In short: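 Agonist mode qHTS: PXR-Luc HepG2 cells plated 5 hr before DMSO-dissolved compounds were pinned in, cultured 24 hr at 37 C, 5% CO2; ONE-Glo luminescence readout.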

[6] = molecular target: Cytochrome P450 2C19 (Homo sapiens) (UniProt P33261); test: Cytochrome P450 Family 2 Subfamily C Member 19 (CYP2C19) small molecule antagonists: luciferase reporter qHTS assay (AID 1671197); also: nearly all actives have a fitted effect of over 65% in size; also: potency is read from the fitted curve at half-maximal effect
Sequence of Cytochrome P450 2C19 (Homo sapiens) (P33261 whole entry, looked up): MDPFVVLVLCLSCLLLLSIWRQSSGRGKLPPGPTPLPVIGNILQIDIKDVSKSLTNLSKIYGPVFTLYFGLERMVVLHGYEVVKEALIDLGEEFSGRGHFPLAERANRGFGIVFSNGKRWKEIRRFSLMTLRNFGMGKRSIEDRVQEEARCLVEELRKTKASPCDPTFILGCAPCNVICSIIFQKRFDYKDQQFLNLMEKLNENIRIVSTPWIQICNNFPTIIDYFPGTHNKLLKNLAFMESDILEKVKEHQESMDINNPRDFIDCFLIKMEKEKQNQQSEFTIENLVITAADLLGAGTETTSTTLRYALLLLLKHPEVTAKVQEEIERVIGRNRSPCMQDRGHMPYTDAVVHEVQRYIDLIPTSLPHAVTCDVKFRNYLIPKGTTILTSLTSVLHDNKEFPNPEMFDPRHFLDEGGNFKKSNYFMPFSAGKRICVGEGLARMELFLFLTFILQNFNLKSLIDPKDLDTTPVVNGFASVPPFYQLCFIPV
In short: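 Compounds were tested on CYP2C19 activity via proluciferin conversion to luciferin. The 37C, 1 h reaction followed NADPH addition; detection reagent stopped it.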

[7] = molecular target: Cytochrome P450 2C9 (Homo sapiens) (UniProt P11712); test: Cytochrome P450 Family 2 Subfamily C Member 9 (CYP2C9) small molecule antagonists: luciferase reporter qHTS assay (AID 1671198); also: nearly all actives have a fitted effect of over 50% in size; also: potency is read from the fitted curve at half-maximal effect
Sequence of Cytochrome P450 2C9 (Homo sapiens) (P11712 whole entry, looked up): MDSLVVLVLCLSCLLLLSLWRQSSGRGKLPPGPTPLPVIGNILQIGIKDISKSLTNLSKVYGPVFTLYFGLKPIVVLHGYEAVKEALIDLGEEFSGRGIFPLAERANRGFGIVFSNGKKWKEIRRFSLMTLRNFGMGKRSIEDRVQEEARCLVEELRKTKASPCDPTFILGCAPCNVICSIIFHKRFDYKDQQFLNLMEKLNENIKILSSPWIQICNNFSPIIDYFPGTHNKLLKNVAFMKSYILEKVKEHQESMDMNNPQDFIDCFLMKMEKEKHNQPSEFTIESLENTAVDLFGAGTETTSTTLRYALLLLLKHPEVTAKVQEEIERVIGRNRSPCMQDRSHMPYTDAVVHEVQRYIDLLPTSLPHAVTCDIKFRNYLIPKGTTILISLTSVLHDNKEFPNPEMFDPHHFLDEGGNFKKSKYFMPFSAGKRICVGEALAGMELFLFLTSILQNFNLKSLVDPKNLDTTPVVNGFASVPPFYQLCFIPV
In short: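 P450-Glo proluciferin substrate with CYP2C9 enzyme; 10 min RT preincubation, then NADPH regeneration 1 h at 37C; luciferin detection reagent 20 min RT, luminescence in relative luminescence units.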

[8] = molecular target: Cytochrome P450 2D6 (Homo sapiens) (UniProt P10635); test: Cytochrome P450 Family 2 Subfamily D Member 6 (CYP2D6) small molecule antagonists: luciferase reporter qHTS assay (AID 1671196); also: nearly all actives have a fitted effect of over 50% in size; also: potency is read from the fitted curve at half-maximal effect
Sequence of Cytochrome P450 2D6 (Homo sapiens) (P10635 whole entry, looked up): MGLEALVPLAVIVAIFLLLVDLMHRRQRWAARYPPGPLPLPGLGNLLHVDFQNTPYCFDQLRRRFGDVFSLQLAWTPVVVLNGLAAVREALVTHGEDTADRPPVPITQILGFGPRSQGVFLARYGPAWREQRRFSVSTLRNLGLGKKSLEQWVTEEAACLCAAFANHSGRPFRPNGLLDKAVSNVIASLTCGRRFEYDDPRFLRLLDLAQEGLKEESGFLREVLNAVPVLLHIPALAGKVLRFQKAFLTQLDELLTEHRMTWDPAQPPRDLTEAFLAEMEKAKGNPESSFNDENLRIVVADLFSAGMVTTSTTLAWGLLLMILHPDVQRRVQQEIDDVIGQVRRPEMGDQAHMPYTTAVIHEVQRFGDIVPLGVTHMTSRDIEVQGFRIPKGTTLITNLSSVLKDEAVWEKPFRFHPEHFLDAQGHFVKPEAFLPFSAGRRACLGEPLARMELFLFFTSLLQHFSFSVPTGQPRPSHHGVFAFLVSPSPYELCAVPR
In short: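 P450-Glo format: CYP2D6 converts a proluciferin substrate to luciferin in an NADPH-driven reaction lasting 1 h at room temperature. Light output, proportional to CYP2D6 activity, reflects interference by test chemicals.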

[9] = molecular target: Nuclear receptor subfamily 1 group I member 2 (Rattus norvegicus) (UniProt Q9R1A7); test: Rat pregnane X receptor (rPXR) activation by small molecules, qHTS assay (AID 1346983); conditions: rPXR luciferase reporter cells, One-Glo luminescence, 24 h; max activation: stronger effect = higher value; also: nearly all actives have a fitted effect of over 20% in size
Sequence of Nuclear receptor subfamily 1 group I member 2 (Rattus norvegicus) (Q9R1A7 whole entry, looked up): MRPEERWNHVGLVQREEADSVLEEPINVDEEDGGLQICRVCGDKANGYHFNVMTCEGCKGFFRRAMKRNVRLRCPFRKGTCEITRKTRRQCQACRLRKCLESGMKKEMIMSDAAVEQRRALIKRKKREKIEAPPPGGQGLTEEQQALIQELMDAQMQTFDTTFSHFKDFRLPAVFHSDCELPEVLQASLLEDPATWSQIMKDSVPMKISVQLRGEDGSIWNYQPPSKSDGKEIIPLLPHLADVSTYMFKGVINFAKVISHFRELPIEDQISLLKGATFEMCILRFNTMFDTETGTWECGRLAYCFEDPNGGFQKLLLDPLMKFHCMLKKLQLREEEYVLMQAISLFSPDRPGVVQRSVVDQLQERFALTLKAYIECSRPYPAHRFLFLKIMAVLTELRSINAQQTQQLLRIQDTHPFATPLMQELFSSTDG
In short: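 Cell-based rPXR activation assay: rPXR cells, 2,000 per well, rested 5hr at 37 C, then exposed to compounds in DMSO for 24 hr at 37 C. Luciferase activity read by One-Glo luminescence after 30 min at room temperature.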

[10] = molecular target: Nuclear receptor subfamily 1 group I member 2 (Homo sapiens) (UniProt O75469); test: CYP3A4 induction through human pregnane X receptor (PXR) by small molecules, qHTS assay (AID 1346984); also: nearly all actives have a fitted effect of over 40% in size
In short: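 Steps: seed DPX-2 cells, 5 hr at 37C; pin-transfer compounds; 24 hr at 37C; add Luciferin-IPA (3uM final), 3 hr at 37C; add One-Glo, 30 min RT; read luminescence.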

Row | Structure (SMILES) | Potency [1] | Potency [2] | Potency [3] | Potency [4] | Potency [5] | Potency [6] | Potency [7] | Potency [8] | max activation [9] | Potency [10]
1 | CN(C)CCN1CCOCC1 | inactive | inactive | inactive | inactive | inactive | inactive | inactive | – | – | –
2 | CC(COC(=O)c1ccccc1)OC(=O)c1ccccc1 (centres undefined) | inactive | inactive | inactive | inactive | inactive | 20 µM (active) | 15.9 µM (active) | – | – | –
3 | Clc1ccc(C(Cn2ccnc2)OCc2ccsc2Cl)c(Cl)c1 (centres undefined) | inactive | 21.1 µM (active) | inactive | – | – | 0.347 µM (active) | 0.309 µM (active) | 3.47 µM (active) | – | –
4 | O=C(O)CCn1c2c(c3ccccc31)C[C@H](NS(=O)(=O)c1ccc(F)cc1)CC2 | inactive | inactive | inactive | inactive | – | inactive | 17.4 µM (active) | inactive | – | –
5 | COC(=O)CC#N | inactive | inactive | inactive | inactive | inactive | – | inactive | – | – | –
6 | CSc1ccc2c(c1)N(CCC1CCCCN1C)c1ccccc1S2 (centres undefined) | 30.5 µM (active) | 15.3 µM (active) and 29.8 µM (active) | 19.3 µM (active) | 60.9 µM (active) and 29.8 µM (active) | 9.65 µM (active) and 5.96 µM (active) | 17.8 µM (active) and 21.9 µM (active) | 70.7 µM (active) | – | – | –
7 | Oc1cc2ccccc2cc1O | inactive | inactive | inactive | inactive | inactive | 39.9 µM (active) | – | – | – | –
8 | NC1(c2ccc(-c3nc4ccn5c(=O)[nH]nc5c4cc3-c3ccccc3)cc2)CCC1 | inactive | 26.6 µM (active) | inactive | – | – | inactive | inactive | inactive | – | –
9 | Cc1ccc(O)cn1 | inactive | inactive | inactive | inactive | inactive | inactive | inactive | – | – | –
10 | C/C=C/C(=O)C1=C(C)CCCC1(C)C | inactive | inactive | inactive | inactive | – | 79.6 µM (active) | inactive | inactive | – | –
11 | CCCCCCOc1ccc(O)cc1 | inactive | 61.1 µM (active) | inactive | – | 48.6 µM (active) | 20 µM (active) | 39.9 µM (active) | 79.6 µM (active) | – | –
12 | CCOC(/C=C(\C)CCC=C(C)C)OCC | inactive | inactive | inactive | inactive | inactive | – | inactive | inactive | – | –
13 | O=Nc1ccc(NO)cc1 | inactive | 63.6 µM (active) | inactive | – | – | – | inactive | inactive | – | –
14 | Cn1cccc1 | inactive | inactive | inactive | inactive | inactive | inactive | inactive | – | – | –
15 | c1cc2c3c(c1)ccc1cccc(c13)C2 | inactive | inactive | inactive | inactive | – | 40.8 µM (active) | – | – | – | –
16 | O=C1OC(OC(=O)c2cccnc2Nc2cccc(C(F)(F)F)c2)c2ccccc21 (centres undefined) | inactive | inactive | inactive | – | inactive | – | 6.17 µM (active) | inactive | -3.51% (inactive) | inactive
17 | CC1(C)C(=O)N(Br)C(=O)N1Br | inactive | inactive | inactive | inactive | inactive | inactive | – | – | – | –
18 | CCOC(=O)CN | inactive | inactive | inactive | inactive | inactive | inactive | inactive | – | – | –
19 | CCCCC(CC)COC(=O)c1ccc(O)cc1 (centres undefined) | inactive | 54.3 µM (active) and 61.1 µM (active) | inactive | – | 24.2 µM (active) and 68.6 µM (active) | 11.2 µM (active) and 17.8 µM (active) | 31.6 µM (active) and 35.6 µM (active) | 79.4 µM (active) and 22.4 µM (active) | – | –
20 | CC1CNCC(C)O1 (centres undefined) | inactive | inactive | inactive | – | inactive | inactive | inactive | inactive | – | –
21 | C[C@H]1O[C@@H](O[C@H]2[C@@H](O)C[C@H](O[C@H]3[C@@H](O)C[C@H](O[C@H]4CC[C@@]5(C)[C@H](CC[C@@H]6[C@@H]5C[C@@H](O)[C@]5(C)[C@@H](C7=CC(=O)OC7)CC[C@]65O)C4)O[C@@H]3C)O[C@@H]2C)C[C@H](O)[C@@H]1O | inactive | inactive | inactive | inactive | – | – | – | – | -1.12% (inactive) | –
22 | Nc1cc(Cl)c([N+](=O)[O-])cc1O | inactive | 68 µM (active) | inactive | – | 54 µM (active) | inactive | 31.5 µM (active) | inactive | – | –
23 | CC(C)CCOCCC(C)C | inactive | inactive | inactive | inactive | inactive | – | inactive | – | – | –
24 | CC1=C(/C=C/C(C)=C/C=C/C(C)=C/C(=O)Nc2ccc(O)cc2)C(C)(C)CCC1 | 70.3 µM (active) and 29.8 µM (active) | 44.4 µM (active) and 21.1 µM (active) | – | 55.9 µM (active) and 26.6 µM (active) | 19.8 µM (active) and inactive | 41 µM (active) and 27.5 µM (active) | 9.17 µM (active) and 8.71 µM (active) | 13.8 µM (active) | -17.3% (inactive) | inactive

Reference: PubChem BioAssay (Tox21)
